# Results taken from PubChem BioAssay (NCI).
# The panel holds about 83,000 compounds, 20% with a hit somewhere; the sample as a whole holds those more often.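 Negative percent growth values reflect cell death: -40 means 40% of the cells present at the start died, and -100 means all died.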 A number with no mark means an inactive call. Activity calls are given as the source filed them. Rule for the calls: active = growth percent below 10; inactive = the rest.
# Tests used:
# Experiment in all cases: NCI-60 one-dose screen, 48 h (100 = growth as untreated, 0 = no growth, -100 = all killed)
# Conditions in all cases: 10 µM unless noted
# [1] = system: RPMI-8226 leukemia
# [2] = system: OVCAR-8 ovarian
# [3] = system: OVCAR-5 ovarian
# [4] = system: OVCAR-4 ovarian
# [5] = system: SK-OV-3 ovarian
# [6] = system: IGROV1 ovarian
# [7] = system: OVCAR-3 ovarian
# [8] = system: HS 578T breast
# [9] = system: NCI/ADR-RES ovarian
# [10] = system: T-47D breast
SMILES,growth [1],growth [2],growth [3],growth [4],growth [5],growth [6],growth [7],growth [8],growth [9],growth [10]
CCCc1cc(=O)n2c(C(=O)Nc3ccccc3OC)c(C(=O)Nc3ccc(F)cc3)sc2n1,30.5% [30 µM],18.5% [30 µM],57.8% [30 µM],36.2% [30 µM],29.9% [30 µM],-12.6% [30 µM] (active),51.3% [30 µM],9.91% [30 µM] (active),24.8% [30 µM],85.4% [30 µM]
COc1ccc(-c2nn(-c3cccc(Cl)c3)cc2C2CC(c3ccccc3)=NN2C(C)=O)cc1 (stereo not given),97.6%,56.3%,80.9%,23.3%,32.2%,57%,80.6%,43.2%,74.3%,44.7%
O=C1NCN(CCO)CN1,85.6%,99.9%,101%,98.5%,95.4%,115%,107%,96.7%,102%,89.9%
NC(=O)c1ccccc1NC(=O)c1ccccc1Cl,85%,99.4%,108%,98.3%,107%,96%,109%,108%,115%,96.4%
CC(=O)c1ccc2c3c(n(C)c2c1)CCCC3,90.2%,106%,91.7%,106%,110%,104%,111%,141%,96.9%,109%
COc1ccc(Nc2nccc(N3CCN(c4c5ccc(Cl)cc5nc5ccc(OC)cc45)CC3)n2)cc1,29.5%,73.2%,97.1%,46.6%,107%,75.7%,67.5%,80.3%,75.9%,48.7%
Nc1nc(SCc2ccccc2Cl)c(-c2ccccc2)c(SCc2ccccc2Cl)n1,81.8%,98.4%,84.9%,95.8%,82.7%,97.4%,101%,93.4%,90.7%,58.4%
CCN1CCN(c2cc(-c3cn[nH]c3-c3cc(C)cc(OC)c3)nc(-c3cccnc3)n2)CC1,86.2%,79.6%,124%,94%,116%,84.4%,67.6%,68.8%,91.5%,83.1%
COc1cc(/C=C/c2nnc(-c3cc(-c4ccccc4)n[nH]3)o2)cc(OC)c1OC,83%,80.8%,101%,100%,88.7%,110%,107%,99.7%,86.7%,73.2%
CCN(CC)c1ccc(CN(CC(=O)c2ccc(Cl)c(Cl)c2)Cc2ccccc2)cc1,101%,100%,104%,105%,90%,107%,99.2%,103%,105%,85.5%
CN(C)c1ccc(/C=C(\C#N)c2nc3ccccc3c(=O)[nH]2)cc1,140%,97.1%,86.8%,29.9%,114%,-10.8% (active),114%,71.4%,76.9%,92.1%
Cc1ccccc1-c1cc(Cc2ccccc2O)c(=O)[nH]n1,78.6%,91.8%,118%,106%,253%,86.6%,100%,104%,111%,200%
COc1ccc2c(c1)C(=O)c1c-2c(OCCN(C)C)nc2cc(OC)ccc12,-25.4% (active),4.01% (active),44.9%,4.71% (active),23.9%,6.3% (active),32.5%,35.6%,-11.3% (active),47.1%
